Values joined by “and” are separate entries in the source; they are usually repeats but may differ in a detail not shown here. Equal entries are not always repeated. Records with an inconclusive call do not appear. Entries that show only a call come without a potency. Active and inactive are the calls of the source. Unless noted, calls come from the whole dose curve.
Key:
[1] = qHTS for Inhibitors of the Functional Ribonucleoprotein Complex (vRNP) of Lassa (LASV) Arenavirus: LASV Primary Screen - GLuc reporter signal (AID 1347082; calls by dose curve; tested in HEK293 reporter line; note: nearly all actives have a fitted effect of over 60% in size; note: potency is the fitted concentration of half-maximal effect)
[2] = qHTS for Inhibitors of the Functional Ribonucleoprotein Complex (vRNP) of Lassa (LASV) Arenavirus: Viability assay - alamar blue signal for LASV Primary Screen (AID 1347083; calls by dose curve; tested in HEK293 reporter line; note: nearly all actives have a fitted effect of over 80% in size; note: potency is the fitted concentration of half-maximal effect)
[3] = qHTS for Inhibitors of the Functional Ribonucleoprotein Complex (vRNP) of Lymphocytic Choriomeningitis Arenaviruses (LCMV): Viability assay - alamar blue signal for LCMV Primary Screen (AID 1347085; calls by dose curve; tested in HEK293 reporter line; note: nearly all actives have a fitted effect of over 80% in size; note: potency is the fitted concentration of half-maximal effect)
[4] = biological target: Nucleoprotein (Lymphocytic choriomeningitis virus (strain Armstrong)) (UniProt P09992); assay: qHTS for Inhibitors of the Functional Ribonucleoprotein Complex (vRNP) of Lymphocytic Choriomeningitis Arenaviruses (LCMV): LCMV Primary Screen - GLuc reporter signal (AID 1347086); note: nearly all actives have a fitted effect of over 70% in size; note: potency is the fitted concentration of half-maximal effect
[5] = Primary qHTS for Huh7 cytotoxicity: counterscreen for inhibitors of MERS-S pseudotyped particle cell entry (AID 1479147); conditions: outcome: dose series up to 57.1 µM unless noted
[6] = Primary qHTS for inhibitors of MERS-S pseudo-typed particle cell entry (AID 1479149); note: nearly all actives have a fitted effect of over 60% in size; note: potency is the fitted concentration of half-maximal effect
[7] = Primary qHTS for Vero E6 cytotoxicity: counterscreen for inhibitors of SARS-S pseudo-typed particle cell entry (AID 1479150); conditions: outcome: dose series up to 57.1 µM unless noted
[8] = Cytotoxicity counterscreen for inhibitors of SARS-CoV-2 cell entry (AID 1645845); note: nearly all actives have a fitted effect of over 50% in size
Method in brief: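 48 h compound treatment (after 1 h preincubation), HEK293-ACE2 cells, 37 C/5% CO2; ATP luminescence endpoint; normalized to cell wells and media blanks.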

[9] = Primary qHTS to identify inhibitors of SARS-CoV-2 cell entry (AID 1645846); conditions: activity change, negative = inhibition: at 57.1 µM (top of the series) unless noted; note: nearly all actives have a fitted effect of over 45% in size; note: potency is the fitted concentration of half-maximal effect
Method in brief: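 HEK293 cells stably expressing human ACE2, pre-treated 1 h with compound, then infected with MLV particles pseudotyped with Wuhan-Hu-1 spike (C-terminal 19-aa truncation). Luciferase luminescence after 48 h at 37 °C, normalised to spike PP and bald PP.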

[10] = Validation screen for inhibitors of Lassa infection (AID 463096)
[11] = Inducers of the Endoplasmic Reticulum Stress Response (ERSR) in human glioma: Validation (AID 504836; active = well fitted curve in the direction sought with a large enough effect; an effect the other way counts as inactive or inconclusive)
Method in brief: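 ERSR induction read as luciferase luminescence (Bright-Glo, 10 min at room temperature) in stably transfected human U87-MG glioma cells exposed to compounds for 16 h, using GRP78 as sensor.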

[12] = qHTS profiling of the MIPE4 collection as inhibitors of Plasmodium falciparum (3D7) proliferation (AID 743344; call rule not given here); conditions: P. falciparum 3D7 in erythrocytes, SYBR Green DNA fluorescence, 72 h; at 28.5 µM (top of the series) unless noted
Method in brief: (§1)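 Erythrocytes infected with P. falciparum (0.3% parasitemia, 2.5% hematocrit) incubated with compounds 72 h at 37 C, 5% CO2. Lysis with saponin/Triton buffer containing SYBR Green I, overnight at room temperature in the dark; DNA fluorescence (485/535 nm) normalised to 0.29 uM artemisinin and DMSO.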

[13] = qHTS profiling of the MIPE4 collection as inhibitors of Plasmodium falciparum (DD2) proliferation (AID 743345; call rule not given here); conditions: P. falciparum Dd2 in erythrocytes, SYBR Green DNA, 72 h; at 28.5 µM (top of the series) unless noted
Method in brief: as §1

[14] = qHTS profiling of the MIPE4 collection as inhibitors of Plasmodium falciparum (HB3) proliferation (AID 743347; call rule not given here); conditions: P. falciparum HB3 in erythrocytes, SYBR Green DNA, 72 h; at 28.5 µM (top of the series) unless noted
Method in brief: as §1

[15] = Primary qHTS for inhibitors of SARS-S pseudo-typed particle cell entry (AID 1479145); note: potency is the fitted concentration of half-maximal effect; nearly all actives have a fitted effect of over 45% in size
[16] = biological target: Alpha-galactosidase (Coffea arabica) (UniProt Q42656); assay: Counterscreen for Glucocerebrosidase Inhibitors: qHTS Assay for Coffee Bean alpha-Galactosidase at pH 4.5 (AID 957; active = well fitted curve in the direction sought with a large enough effect; an effect the other way counts as inactive or inconclusive)
Method in brief: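 AC50 values derive from Hill-equation modeling of concentration-response data, normalized to no-enzyme and full-activity controls. The pH 4.5 citrate assay used 2 nM coffee bean enzyme and 80 uM fluorogenic substrate for 20 min.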

[17] = biological target: Alpha-galactosidase (Coffea arabica) (UniProt Q42656); assay: Counterscreen for Glucocerebrosidase Inhibitors: qHTS Assay for Coffee Bean alpha-Galactosidase at pH 5.9 (AID 998; active = well fitted curve in the direction sought with a large enough effect; an effect the other way counts as inactive or inconclusive)
Method in brief: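 Compounds were titrated from 0.7 nM to 77 uM against green coffee bean alpha-galactosidase (2 nM) using 80 uM fluorogenic 4-methylumbelliferyl substrate. After 20 min at room temperature, reactions were stopped at pH 10 and read by fluorescence.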

[18] = Primary qHTS for small molecule stabilizers of the endoplasmic reticulum resident proteome: Secreted ER Calcium Modulated Protein (SERCaMP) assay (AID 1508630; active = well fitted curve in the direction sought with a large enough effect; an effect the other way counts as inactive or inconclusive)
Method in brief: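 GLuc-SERCaMP-expressing SH-SY5Y cells, pretreated 16 h with compound, are challenged with thapsigargin to empty ER calcium stores; after 4 h, coelenterazine is added directly to the medium and luminescence is imaged.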

Sequence of Nucleoprotein (Lymphocytic choriomeningitis virus (strain Armstrong)) (P09992 whole entry, looked up): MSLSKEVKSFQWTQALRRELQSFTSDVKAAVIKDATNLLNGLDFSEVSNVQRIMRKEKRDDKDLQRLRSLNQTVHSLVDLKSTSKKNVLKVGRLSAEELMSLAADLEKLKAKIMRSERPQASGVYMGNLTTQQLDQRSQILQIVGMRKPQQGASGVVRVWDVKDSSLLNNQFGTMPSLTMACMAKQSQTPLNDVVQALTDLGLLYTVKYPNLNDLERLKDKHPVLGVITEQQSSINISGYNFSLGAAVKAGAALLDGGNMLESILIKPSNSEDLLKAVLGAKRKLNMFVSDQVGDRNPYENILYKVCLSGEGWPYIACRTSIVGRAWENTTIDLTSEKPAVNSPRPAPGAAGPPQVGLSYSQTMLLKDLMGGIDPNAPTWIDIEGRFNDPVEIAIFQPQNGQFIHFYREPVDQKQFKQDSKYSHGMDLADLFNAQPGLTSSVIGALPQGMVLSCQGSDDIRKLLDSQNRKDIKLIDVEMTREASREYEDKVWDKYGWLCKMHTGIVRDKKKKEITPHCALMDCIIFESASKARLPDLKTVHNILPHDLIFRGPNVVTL
Sequence of Alpha-galactosidase (Coffea arabica) (Q42656 whole entry, looked up): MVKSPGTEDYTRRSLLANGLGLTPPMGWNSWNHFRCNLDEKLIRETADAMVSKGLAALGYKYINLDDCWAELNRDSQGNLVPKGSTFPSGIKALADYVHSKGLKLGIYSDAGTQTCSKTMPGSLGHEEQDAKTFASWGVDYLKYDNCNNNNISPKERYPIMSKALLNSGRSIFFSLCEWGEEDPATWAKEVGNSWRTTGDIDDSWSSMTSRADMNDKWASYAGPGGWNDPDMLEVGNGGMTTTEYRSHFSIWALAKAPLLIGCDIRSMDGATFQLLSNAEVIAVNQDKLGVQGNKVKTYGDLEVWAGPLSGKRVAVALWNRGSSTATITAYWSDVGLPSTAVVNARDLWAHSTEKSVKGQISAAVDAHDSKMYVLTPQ

## CCCNS(=O)(=O)Nc1ncnc(OCCOc2ncc(Br)cn2)c1-c1ccc(Br)cc1
[1]
  Potency: inactive
[2]
  Potency: inactive
[3]
  Potency: inactive
[4]
  Potency: inactive
[5]
  outcome: inactive
[6]
  Potency: inactive
[7]
  outcome: inactive
[8]
  Potency: inactive

## CCC(=O)NCC[C@@H]1CCc2ccc3c(c21)CCO3
[1]
  Potency: inactive
[2]
  Potency: inactive
[3]
  Potency: inactive
[4]
  Potency: inactive
[5]
  outcome: inactive
[6]
  Potency: inactive
[7]
  outcome: inactive
[8]
  Potency: inactive
[9]
  activity change, negative = inhibition: -26.7%

## CN(C)CCC(c1ccc(Br)cc1)c1ccccn1 (centres undefined)
[10]
  Potency: inactive
[11]
  outcome: inactive
[1]
  Potency: inactive
[2]
  Potency: inactive
[3]
  Potency: inactive
[4]
  Potency: inactive
[5]
  outcome: inactive
[6]
  Potency: inactive
[7]
  outcome: inactive
[8]
  Potency: inactive

## COC(=O)C[C@](O)(CCCC(C)(C)O)C(=O)O[C@@H]1C(OC)=C[C@]23CCCN2CCc2cc4c(cc2[C@H]13)OCO4
[12]
  parasite growth, % of DMSO control: 70%
[13]
  parasite growth remaining, % of DMSO control (lower = more inhibition): 85.8%
[14]
  growth, % of control: 76.2%
[1]
  Potency: inactive
[2]
  Potency: inactive
[3]
  Potency: inactive
[4]
  Potency: inactive
[15]
  Potency: 3.16 µM (active)
[5]
  outcome: inactive
[6]
  Potency: 0.891 µM (active)
[8]
  Potency: inactive

## COc1ccc(-n2nc(C(N)=O)c3c2C(=O)N(c2ccc(N4CCCCC4=O)cc2)CC3)cc1
[1]
  Potency: inactive
[2]
  Potency: inactive
[3]
  Potency: inactive
[4]
  Potency: inactive
[5]
  outcome: inactive
[6]
  Potency: inactive
[7]
  outcome: inactive
[8]
  Potency: inactive
[9]
  Potency: inactive

## CC1(C)CCC(CN2CCN(c3ccc(C(=O)NS(=O)(=O)c4ccc(NCC5CCOCC5)c([N+](=O)[O-])c4)c(Oc4cnc5[nH]ccc5c4)c3)CC2)=C(c2ccc(Cl)cc2)C1
[1]
  Potency: inactive
[2]
  Potency: inactive
[3]
  Potency: inactive
[4]
  Potency: inactive
[5]
  outcome: inactive
[6]
  Potency: inactive
[7]
  outcome: inactive
[8]
  Potency: inactive
[9]
  activity change, negative = inhibition: -9.23% and -30%

## NC(N)=NCc1cccc(I)c1
[16]
  outcome: inactive
[17]
  outcome: inactive
[10]
  Potency: inactive
[11]
  outcome: inactive
[1]
  Potency: inactive
[2]
  Potency: inactive
[3]
  Potency: inactive
[4]
  Potency: inactive
[5]
  outcome: inactive
[6]
  Potency: inactive
[7]
  outcome: inactive
[8]
  Potency: inactive

## COc1c(OCCCN2CCOCC2)ccc2c3n(c(=NC(=O)c4cnc(N)nc4)nc12)CCN3
[1]
  Potency: 1.5 µM (active)
[2]
  Potency: 0.298 µM (active)
[3]
  Potency: 1.06 µM (active)
[4]
  Potency: 2.98 µM (active)
[5]
  activity change, negative = cytotoxicity: 3.49% [at 11.4 µM] (inactive)
[6]
  Potency: 3.55 µM (active)
[7]
  activity change, negative = cytotoxicity: -14.8% [at 11.4 µM] (inactive)

## CCCCCCCCCCCCCCCC(=O)O[C@@H]1CC(C)=C(/C=C/C(C)=C/C=C/C(C)=C/C=C/C=C(C)/C=C/C=C(C)/C=C/C2=C(C)C[C@@H](OC(=O)CCCCCCCCCCCCCCC)CC2(C)C)C(C)(C)C1
[1]
  Potency: inactive
[2]
  Potency: inactive
[3]
  Potency: inactive
[4]
  Potency: inactive
[5]
  outcome: inactive
[6]
  Potency: inactive
[7]
  outcome: inactive
[8]
  Potency: inactive

## CC(C)(CO)[C@@H](O)C(=O)NCCC(=O)O
[1]
  Potency: inactive
[2]
  Potency: inactive
[3]
  Potency: inactive
[4]
  Potency: inactive
[5]
  outcome: inactive
[6]
  Potency: inactive
[7]
  outcome: inactive
[8]
  Potency: inactive

## CO[C@@H]1[C@H](OC(=O)/C=C/C=C/C=C/C=C/C(=O)O)CC[C@]2(CO2)[C@H]1[C@@]1(C)O[C@@H]1CC=C(C)C
[1]
  Potency: inactive
[2]
  Potency: inactive
[3]
  Potency: inactive
[4]
  Potency: inactive
[5]
  outcome: inactive
[6]
  Potency: inactive
[7]
  outcome: inactive
[8]
  Potency: inactive

## CC(C)C(=O)Oc1ccc(CO)cc1[C@H](CCN(C(C)C)C(C)C)c1ccccc1
[1]
  Potency: inactive
[2]
  Potency: inactive
[3]
  Potency: inactive
[4]
  Potency: inactive
[5]
  outcome: inactive
[6]
  Potency: 14.1 µM (active)
[7]
  outcome: inactive
[8]
  Potency: inactive
[9]
  Potency: 14.1 µM (active)

## O=C(O)/C=C/c1ccccc1
[1]
  Potency: inactive
[2]
  Potency: inactive
[3]
  Potency: inactive
[4]
  Potency: inactive
[5]
  outcome: inactive [at 114 µM]
[6]
  Potency: inactive
[7]
  outcome: inactive [at 114 µM]
[8]
  Potency: inactive
[9]
  activity change, negative = inhibition: -30.4% [at 114 µM]

## Cc1c(-c2ccc(O)cc2)n(Cc2ccc(OCCN3CCCCCC3)cc2)c2ccc(O)cc12
[1]
  Potency: inactive
[2]
  Potency: inactive
[3]
  Potency: inactive
[4]
  Potency: inactive
[6]
  Potency: 10 µM (active)
[7]
  outcome: inactive
[8]
  Potency: inactive

## CN(C/C=C/c1ccccc1)Cc1cccc2ccccc12
[1]
  Potency: inactive
[2]
  Potency: inactive
[3]
  Potency: inactive
[4]
  Potency: inactive
[5]
  outcome: inactive
[7]
  outcome: inactive
[8]
  Potency: inactive

## C[C@H]1COc2c(N3CCN(C)CC3)c(F)cc3c(=O)c(C(=O)O)cn1c23
[1]
  Potency: inactive
[2]
  Potency: inactive
[3]
  Potency: inactive
[4]
  Potency: inactive
[5]
  outcome: inactive
[6]
  Potency: inactive
[7]
  outcome: inactive
[9]
  activity change, negative = inhibition: -10.7% and -28.1%

## O=C(O)c1nc(=O)[nH]c(=O)[nH]1
[1]
  Potency: inactive
[2]
  Potency: inactive
[3]
  Potency: inactive
[4]
  Potency: inactive
[5]
  outcome: inactive [at 0.573 µM]
[6]
  outcome: inactive [at 0.573 µM]
[7]
  activity change, negative = cytotoxicity: 2.99% [at 0.573 µM] (inactive)
[8]
  Potency: inactive
[9]
  activity change, negative = inhibition: -18.6% [at 27.1 µM]
  outcome: inactive [at 0.702 µM]

## C[N+]1(CCCCC[N+]2(C)CCCC2)CCCC1
[16]
  outcome: inactive
[17]
  outcome: inactive
[10]
  Potency: inactive
[1]
  Potency: inactive
[2]
  Potency: inactive
[3]
  Potency: inactive
[4]
  Potency: inactive
[5]
  outcome: inactive
[6]
  Potency: inactive
[7]
  outcome: inactive
[8]
  Potency: inactive

## CCN1C[C@]2(COC(=O)c3ccccc3N3C(=O)CC(C)C3=O)CC[C@H](OC)[C@@]34C5C[C@@H]6[C@@H](OC)C[C@@](O)(C5[C@H]6OC)[C@](O)([C@@H](OC)C23)[C@@H]14 (some centres undefined)
[1]
  Potency: inactive
[2]
  Potency: inactive
[3]
  Potency: inactive
[4]
  Potency: inactive
[18]
  Potency: inactive

## OC[C@@H]1[C@@H](O)[C@H](O)[C@H]2[C@@H](O)CCN21
[1]
  Potency: inactive
[2]
  Potency: inactive
[3]
  Potency: inactive
[4]
  Potency: inactive

## CCN1C[C@]2(C)CC[C@H](OC)[C@]34C5C[C@@H]6CC[C@@](O)(C5C(=O)O6)C(C13)[C@@H](OC(=O)c1ccccc1)C24
[1]
  Potency: inactive
[2]
  Potency: inactive
[3]
  Potency: inactive
[4]
  Potency: inactive
[18]
  Potency: inactive

Reference: PubChem BioAssay (NCATS)
